For some assays here: Results with a measured potency or affinity are listed apart. The source made the active and inactive calls. Unless noted, the rule behind the calls is not given here.
Experiments:
[1] = antimalarial activity against Dd2 strain (AID 2302;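 active = growth inhibition above 50% at the single 2 µM test dose, taken to imply half-maximal potency below 2 µM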;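 note: 0% = DMSO untreated growth and 100% = chloroquine plus artemisinin killed control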); details: P. falciparum Dd2 in RBCs, LDH growth readout, 72 h; at 2 µM; hits give high values
[2] = human hepatoma cell viability loss – ATP luminescence, cytotoxicity control for P. falciparum antimalarial project, primary screen (AID 2303;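 active = inhibition above 50%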;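 note: 0% = DMSO wells and 100% = digitonin-killed cells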); details: HepG2 viability, 24-48 h, at 10 µM, hits give high values
[3] = target: L-lactate dehydrogenase (Plasmodium falciparum (isolate CDC / Honduras)) (UniProt Q27743); experiment: PfLDH activity inhibition – cell lysate, 3D7 strain, counter-screen for P. falciparum growth inhibition project (AID 2304);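 note: 0% = vehicle and 100% = reference inhibitor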; details: P. falciparum 3D7 crude extract, LDH APAD/NBT absorbance; at 2 µM; hits give high values
L-lactate dehydrogenase (Plasmodium falciparum (isolate CDC / Honduras)), sequence (Q27743 whole entry, looked up): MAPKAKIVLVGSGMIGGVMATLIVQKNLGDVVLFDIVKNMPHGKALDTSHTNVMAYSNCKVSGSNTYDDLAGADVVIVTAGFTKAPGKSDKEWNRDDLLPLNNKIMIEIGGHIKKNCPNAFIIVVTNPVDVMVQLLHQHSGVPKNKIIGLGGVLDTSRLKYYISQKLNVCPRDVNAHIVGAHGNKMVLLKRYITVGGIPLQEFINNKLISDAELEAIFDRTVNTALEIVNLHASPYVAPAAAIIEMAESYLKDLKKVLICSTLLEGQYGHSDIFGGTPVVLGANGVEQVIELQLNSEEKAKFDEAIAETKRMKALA

[4] = inhibition of 3D7 malaria parasite growth – strain 3D7 (AID 2306);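 note: 0% = DMSO wells and 100% = chloroquine plus artemisinin control wells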; details: P. falciparum 3D7 erythrocytic growth, LDH absorbance, 72 h; at 2 µM; hits give high values
[5] = target: Calcium-dependent protein kinase 1 (Plasmodium falciparum (isolate 3D7)) (UniProt P62344); experiment: PfCDPK1 kinase inhibitors, biochemical, TCAMS library (AID 1159585; cut-off not given, nearly all actives have IC50 up to about 0.98 µM;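 note: inhibitors leave more ATP so luminescence rises with inhibition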); details: recombinant PfCDPK1, Kinase-Glo ATP depletion luminescence
Calcium-dependent protein kinase 1 (Plasmodium falciparum (isolate 3D7)), sequence (P62344 whole entry, looked up): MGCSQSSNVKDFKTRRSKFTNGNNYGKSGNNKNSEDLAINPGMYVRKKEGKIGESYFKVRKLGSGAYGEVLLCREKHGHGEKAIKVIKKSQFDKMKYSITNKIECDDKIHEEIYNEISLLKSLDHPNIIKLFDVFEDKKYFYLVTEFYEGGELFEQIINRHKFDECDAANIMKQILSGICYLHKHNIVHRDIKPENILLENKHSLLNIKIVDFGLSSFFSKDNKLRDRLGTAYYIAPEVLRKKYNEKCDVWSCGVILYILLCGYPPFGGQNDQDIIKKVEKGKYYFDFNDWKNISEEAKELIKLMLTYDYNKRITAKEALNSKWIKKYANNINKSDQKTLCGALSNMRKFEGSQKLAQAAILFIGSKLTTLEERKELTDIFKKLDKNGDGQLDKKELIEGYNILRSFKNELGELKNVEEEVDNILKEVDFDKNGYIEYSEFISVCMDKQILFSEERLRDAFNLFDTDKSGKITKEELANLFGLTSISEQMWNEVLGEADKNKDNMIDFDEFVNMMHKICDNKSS

[6] = target: Plasmodium falciparum protein kinase 6 (PK6, PF3D7_1337100) (UniProt Q8IDW1); experiment: PfPK6 kinase inhibitors, biochemical, TCAMS library (AID 1159586); details: recombinant PfPK6, Kinase-Glo ATP depletion luminescence
Plasmodium falciparum protein kinase 6 (PK6, PF3D7_1337100), sequence (Q8IDW1 1-305): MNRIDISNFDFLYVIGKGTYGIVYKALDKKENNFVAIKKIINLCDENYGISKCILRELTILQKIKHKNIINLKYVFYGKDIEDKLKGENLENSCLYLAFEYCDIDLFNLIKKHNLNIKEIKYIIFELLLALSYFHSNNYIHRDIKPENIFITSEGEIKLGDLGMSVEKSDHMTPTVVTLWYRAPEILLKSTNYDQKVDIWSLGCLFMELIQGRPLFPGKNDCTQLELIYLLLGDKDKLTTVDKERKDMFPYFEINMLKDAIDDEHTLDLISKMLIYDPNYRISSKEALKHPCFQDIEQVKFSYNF

[7] = target: Protein kinase 7 (PK7), Plasmodium falciparum 3D7 (PF3D7_0213400) (UniProt Q7YTF7); experiment: inhibition of Plasmodium PK7 catalytic activity – biochemical, TCAMS antimalarial set, Kinase-Glo luminescence (AID 1159587); details: recombinant PfPK7, Kinase-Glo ATP depletion luminescence
Protein kinase 7 (PK7), Plasmodium falciparum 3D7 (PF3D7_0213400), sequence (Q7YTF7 1-343): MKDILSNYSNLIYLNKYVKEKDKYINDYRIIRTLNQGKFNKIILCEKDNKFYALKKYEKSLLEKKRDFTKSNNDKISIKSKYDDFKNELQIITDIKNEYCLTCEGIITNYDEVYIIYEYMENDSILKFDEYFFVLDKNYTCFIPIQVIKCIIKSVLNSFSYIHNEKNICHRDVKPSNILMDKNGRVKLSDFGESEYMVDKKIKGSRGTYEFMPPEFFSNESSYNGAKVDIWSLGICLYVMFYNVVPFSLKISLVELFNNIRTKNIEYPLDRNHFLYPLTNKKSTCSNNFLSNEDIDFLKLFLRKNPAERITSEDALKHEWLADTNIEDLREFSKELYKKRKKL

[8] = target: Calcium-dependent protein kinase 4 (Plasmodium falciparum (isolate 3D7)) (UniProt Q8IBS5); experiment: PfCDPK4 kinase inhibitors, biochemical, TCAMS library (AID 1159588; cut-off not given, nearly all actives have IC50 up to about 0.91 µM); details: recombinant PfCDPK4, Kinase-Glo ATP depletion luminescence
Calcium-dependent protein kinase 4 (Plasmodium falciparum (isolate 3D7)), sequence (Q8IBS5 whole entry, looked up): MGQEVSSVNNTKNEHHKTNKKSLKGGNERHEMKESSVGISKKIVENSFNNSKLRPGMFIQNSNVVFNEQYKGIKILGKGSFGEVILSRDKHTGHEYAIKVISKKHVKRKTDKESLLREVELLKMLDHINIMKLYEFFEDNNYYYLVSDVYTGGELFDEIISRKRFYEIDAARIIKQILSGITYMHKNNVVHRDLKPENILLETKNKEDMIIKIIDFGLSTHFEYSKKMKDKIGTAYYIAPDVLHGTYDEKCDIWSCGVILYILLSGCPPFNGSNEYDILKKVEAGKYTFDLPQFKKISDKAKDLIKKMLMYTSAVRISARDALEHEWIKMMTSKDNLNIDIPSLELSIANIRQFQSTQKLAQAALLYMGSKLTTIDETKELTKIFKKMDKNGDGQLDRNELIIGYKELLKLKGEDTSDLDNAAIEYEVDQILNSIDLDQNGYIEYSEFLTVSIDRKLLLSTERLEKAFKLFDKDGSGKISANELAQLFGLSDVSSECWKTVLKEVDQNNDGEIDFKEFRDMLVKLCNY

CCCCCc1cc(OC(C)=O)c2c(c1)OC(C)(C)C=C2C1=CCN(Cc2ccccc2)CC1
active: growth inhibition [1] 88% | growth inhibition [4] 97%
inactive: inhibition [2] 14% | inhibition [3] -3% | outcome [5] | outcome [6] | outcome [7] | outcome [8]

O=C(CCc1cnc[nH]1)Nc1cccc(-c2ccc(-c3nc4ccc(F)cc4[nH]3)cc2)c1
inactive: inhibition [2] 18% | inhibition [3] -1% | outcome [5] | outcome [6] | outcome [7] | outcome [8]
active: growth inhibition [1] 79% | growth inhibition [4] 101%

CCn1cc(-c2cc(C(=O)Nc3ccc(OC)cc3C)c3ccccc3n2)c(C)n1
inactive: inhibition [2] -5% | inhibition [3] 2% | outcome [5] | outcome [6] | outcome [7] | outcome [8]
active: growth inhibition [1] 100% | growth inhibition [4] 97%

O=C(c1ccc(-c2cccc(-c3nc4ccc(F)cc4[nH]3)c2)cc1)N1CCCCC1CN1CCC(O)C1 (stereo not given)
active: growth inhibition [4] 91%
inactive: growth inhibition [1] -4% | inhibition [2] 11% | inhibition [3] -1% | outcome [5] | outcome [6] | outcome [7] | outcome [8]

O=C(Nc1nc2cc(S(=O)(=O)NCc3ccc(Cl)c(Cl)c3)ccc2n1CCCN1CCCC1)c1ccc(Cl)cc1
inactive: growth inhibition [1] 16% | inhibition [3] -1% | outcome [5] | outcome [6] | outcome [7] | outcome [8]
active: inhibition [2] 57% | growth inhibition [4] 89%

CCOC(=O)COc1cccc(CNc2ccc3nc(N)nc(N)c3c2)c1
active: growth inhibition [1] 99% | growth inhibition [4] 100%
inactive: inhibition [2] 18% | inhibition [3] 4% | outcome [5] | outcome [6] | outcome [7] | outcome [8]

Cn1nccc1C(=O)NCCNCc1cccc(-c2ccc(-c3nc4ccccc4[nH]3)s2)c1
active: growth inhibition [1] 94% | growth inhibition [4] 100%
inactive: inhibition [2] 22% | inhibition [3] -4% | outcome [5] | outcome [6] | outcome [7] | outcome [8]

CCN(CC)CCN(CCN(CC)CC)c1ccc2c(c1)Sc1c(Cl)ccc(Cl)c1S2
inactive: inhibition [2] 31% | inhibition [3] -5% | outcome [5] | outcome [6] | outcome [7] | outcome [8]
active: growth inhibition [1] 94% | growth inhibition [4] 98%

O=C(Nc1cccc(CN2CCN(Cc3cccc(O)c3)CC2)c1)c1cc2ccccc2s1
inactive: inhibition [2] 13% | inhibition [3] 0% | outcome [5] | outcome [6] | outcome [7] | outcome [8]
active: growth inhibition [1] 54% | growth inhibition [4] 86%

O=C(CNc1ccncc1)c1c[nH]c2ccccc12
active: growth inhibition [1] 62% | growth inhibition [4] 90%
inactive: inhibition [2] 31% | inhibition [3] -3% | outcome [5] | outcome [6] | outcome [7] | outcome [8]

Nc1c(Cl)cc(C(O)CNCCCCCOCCc2ccc3ccccc3n2)cc1Cl (stereo not given)
inactive: inhibition [2] 9% | inhibition [3] -1% | outcome [5] | outcome [6] | outcome [7] | outcome [8]
active: growth inhibition [1] 97% | growth inhibition [4] 98%

COc1cccc(CC(=O)N2CCC(n3c(C)nc4ccc(F)cc43)CC2)c1
inactive: inhibition [2] -8% | inhibition [3] -3% | outcome [5] | outcome [6] | outcome [7] | outcome [8]
active: growth inhibition [1] 99% | growth inhibition [4] 100%

CC(C)c1ccc(CN2CCC(CNC(=O)c3cc(-c4cccc(F)c4)cs3)C2)cc1 (stereo not given)
active: inhibition [2] 59% | growth inhibition [4] 100%
inactive: growth inhibition [1] 46% | inhibition [3] 5% | outcome [5] | outcome [6] | outcome [7] | outcome [8]

CCCC(CCC)n1ccc2c3c(N)nc(N)nc3ccc21
inactive: inhibition [3] -2% | outcome [5] | outcome [6] | outcome [7] | outcome [8]
active: growth inhibition [1] 97% | inhibition [2] 66% | growth inhibition [4] 98%

COc1ccc(Nc2cc(C)nc(NCc3ccc4c(c3)OCO4)n2)cc1
inactive: inhibition [2] 26% | inhibition [3] -2% | outcome [5] | outcome [6] | outcome [7] | outcome [8]
active: growth inhibition [1] 78% | growth inhibition [4] 99%

CC(=O)Nc1cc(C(=O)Nc2cccc(-c3cccc(-c4nc5c(C)cccc5[nH]4)c3)c2)ccc1C
active: growth inhibition [1] 62% | growth inhibition [4] 100%
inactive: inhibition [2] 25% | inhibition [3] 1% | outcome [5] | outcome [6] | outcome [7] | outcome [8]

O=C(NCCCN(Cc1ccc(F)cc1)c1ccccn1)C(c1cc2ccccc2o1)N1CCN(C(c2ccccc2)c2ccccc2)CC1 (stereo not given)
active: growth inhibition [1] 53% | growth inhibition [4] 97%
inactive: inhibition [2] 14% | inhibition [3] 1% | outcome [5] | outcome [6] | outcome [7] | outcome [8]

COC(=O)c1ccc2nc(-c3ccc(C(=O)NC4CCN(Cc5ccccc5)CC4)s3)[nH]c2c1
active: growth inhibition [1] 71% | growth inhibition [4] 99%
inactive: inhibition [2] -7% | inhibition [3] -4% | outcome [5] | outcome [6] | outcome [7] | outcome [8]

CO/C(=C\C=C\c1cc2cc(Cl)c(Cl)cc2[nH]1)C(=O)NCCCN1CCN(c2ccc(OC)cc2)CC1
active: growth inhibition [4] 99%
inactive: growth inhibition [1] 44% | inhibition [2] 40% | inhibition [3] -7% | outcome [5] | outcome [6] | outcome [7] | outcome [8]

COc1ccc(Nc2nccc(N3CCC(NC(=O)Nc4cccc(OC)c4)C3)n2)cc1 (stereo not given)
active: growth inhibition [4] 99%
inactive: growth inhibition [1] 48% | inhibition [2] 23% | inhibition [3] -1% | outcome [5] | outcome [6] | outcome [7] | outcome [8]

O=C(/C=C/c1ccc(Cl)c(Cl)c1)NCCCCCCN1CCN(C(=O)Nc2ccc(Cl)c(C(F)(F)F)c2)CC1
active: growth inhibition [4] 99%
inactive: growth inhibition [1] 43% | inhibition [2] 47% | inhibition [3] -6% | outcome [5] | outcome [6] | outcome [7] | outcome [8]

Oc1ccc(CCNCCCCNCCc2ccc(Cl)cc2)cc1O
active: growth inhibition [4] 94%
inactive: growth inhibition [1] -1% | inhibition [2] 33% | inhibition [3] -1% | outcome [5] | outcome [6] | outcome [7] | outcome [8]

COc1ccc(-c2nc(NCc3ccccc3)c3cc(OC)c(OC)cc3n2)cc1
inactive: inhibition [2] 15% | inhibition [3] -1% | outcome [5] | outcome [6] | outcome [7] | outcome [8]
active: growth inhibition [1] 100% | growth inhibition [4] 101%

COc1ccc2nccc([C@@H](O)CN3CCC(NCc4ccc(OC)c(NC=O)c4)CC3)c2c1
inactive: growth inhibition [1] -1% | inhibition [2] 0% | inhibition [3] 3% | outcome [5] | outcome [6] | outcome [7] | outcome [8]
active: growth inhibition [4] 97%

CN1CCN(c2cc(NC(=O)Nc3cccc(Cl)c3Cl)ccc2Cl)CC1
inactive: growth inhibition [1] 21% | inhibition [2] 2% | inhibition [3] 2% | outcome [5] | outcome [6] | outcome [7] | outcome [8]
active: growth inhibition [4] 102%

COc1cccc(COCC(O)CN(CCc2ccccn2)C(=O)c2ccccc2F)c1 (stereo not given)
active: inhibition [2] 61% | growth inhibition [4] 97%
inactive: growth inhibition [1] 30% | inhibition [3] -1% | outcome [5] | outcome [6] | outcome [7] | outcome [8]

CC(Nc1nc(Nc2ccc(F)cc2)nc(SCC(N)=O)n1)c1ccccc1 (stereo not given)
active: growth inhibition [1] 87% | growth inhibition [4] 90%
inactive: inhibition [2] 14% | inhibition [3] -2% | outcome [5] | outcome [6] | outcome [7] | outcome [8]

CN(CC(=O)Nc1ccc(F)c(F)c1F)c1ncnc2sc(-c3ccccc3)cc12
active: growth inhibition [4] 95%
inactive: growth inhibition [1] 34% | inhibition [2] 0% | inhibition [3] 2% | outcome [5] | outcome [6] | outcome [7] | outcome [8]

CCC(C)NS(=O)(=O)c1ccc2nc(Nc3ccc(C)c(Cl)c3)n(C3CCCCC3)c2c1 (stereo not given)
active: growth inhibition [1] 98% | growth inhibition [4] 99%
inactive: inhibition [2] -8% | inhibition [3] 5% | outcome [5] | outcome [6] | outcome [7] | outcome [8]

Cc1ccc2[nH]c(C)c(Br)c(=O)c2c1
active: growth inhibition [1] 84% | growth inhibition [4] 95%
inactive: inhibition [2] -4% | inhibition [3] -5% | outcome [5] | outcome [6] | outcome [7] | outcome [8]

Cc1c(CNCCCNc2nc3cscc3[nH]2)sc(C(F)F)c1Br
inactive: growth inhibition [1] 11% | inhibition [2] 1% | inhibition [3] 1% | outcome [5] | outcome [6] | outcome [7] | outcome [8]
active: growth inhibition [4] 99%

CN1C(C)(C)CC(NC(=O)c2ccc(-c3nc4cc(Cl)c(Cl)cc4[nH]3)cc2)CC1(C)C
inactive: inhibition [2] 8% | inhibition [3] 4% | outcome [5] | outcome [6] | outcome [7] | outcome [8]
active: growth inhibition [1] 97% | growth inhibition [4] 98%

CC(=O)c1ccc(-c2ccc(C(=O)NCCCCN3CCC(c4ccc5c(c4OCC(N)=O)CCCC5)CC3)cc2)s1
active: growth inhibition [4] 90%
inactive: growth inhibition [1] 4% | inhibition [2] 26% | inhibition [3] -4% | outcome [5] | outcome [6] | outcome [7] | outcome [8]

Cc1sc2nc(CSc3ccccc3)nc(N3CCN(CC(=O)NC4CC4)CC3)c2c1C
inactive: inhibition [2] 2% | inhibition [3] 1% | outcome [5] | outcome [6] | outcome [7] | outcome [8]
active: growth inhibition [1] 95% | growth inhibition [4] 96%

Cc1cnn(-c2cccc(C(=O)NC3CCC(CCN4CCc5ccc(C#N)cc5CC4)CC3)c2)c1 (stereo not given)
inactive: growth inhibition [1] 48% | inhibition [2] 24% | inhibition [3] -9% | outcome [5] | outcome [6] | outcome [7] | outcome [8]
active: growth inhibition [4] 94%

O=C(c1ccco1)c1cn(CCOc2ccccc2)c2ccccc12
inactive: growth inhibition [1] 10% | inhibition [2] 5% | inhibition [3] -4% | outcome [5] | outcome [6] | outcome [7] | outcome [8]
active: growth inhibition [4] 98%

COc1ccccc1C1CCN(C2CCC(NC(=O)/C=C/c3cc(C(F)(F)F)ccc3F)CC2)CC1 (stereo not given)
active: growth inhibition [4] 97%
inactive: growth inhibition [1] 32% | inhibition [2] 39% | inhibition [3] -3% | outcome [5] | outcome [6] | outcome [7] | outcome [8]

CNC(=O)C1Cc2c([nH]c3ccc(Cl)cc23)C2(CCN(CCc3ccccc3)CC2)N1 (stereo not given)
inactive: growth inhibition [1] 16% | inhibition [2] 2% | inhibition [3] -2% | outcome [5] | outcome [6] | outcome [7] | outcome [8]
active: growth inhibition [4] 98%

O=C(c1cccc(-c2cccc(-c3nc4ccc(F)cc4[nH]3)c2)c1)N1CCCCC1CN1CCC(O)C1 (stereo not given)
active: growth inhibition [1] 100% | growth inhibition [4] 90%
inactive: inhibition [2] 36% | inhibition [3] -5% | outcome [5] | outcome [6] | outcome [7] | outcome [8]

Cc1cc(NN=Cc2cccc([N+](=O)[O-])c2)c2cc(F)ccc2n1
active: growth inhibition [1] 99% | growth inhibition [4] 102%
inactive: inhibition [2] 3% | inhibition [3] -5% | outcome [5] | outcome [6] | outcome [7] | outcome [8]

From PubChem BioAssay
